Measurements as given in PubChem BioAssay AID1443 (Sanford-Burnham Center for Chemical Genomics, 2008).
Among all 220,000 compounds or so, about 880 (0.4%) were called active. Many of the other results were omitted from the sample, so actives are more common in it than they were. A number with no mark means an inactive call.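 Rule for the calls: active = cell killing above 50% in the first pass at 4 µM, then a duplicate retest at 5 µM averaging 50% or more; inactive = the rest.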

Test: PPC-1 cell viability loss under TRAIL – PPC-1 cells, ATPLite luminescence, uHTS, TRAIL potentiator project, primary screen (AID 1443);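 note: plate controls were cells with TRAIL plus DMSO for no effect and medium-only wells lacking cells for full effect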
Details: PPC-1 cells + TRAIL, active compounds read high; at 4 µM unless noted

Compared with `COc1ccc(CCNCC(O)Cn2ccc3ccccc32)cc1OC` (configuration not stated), `COc1ccccc1CNC(=O)c1ccc(SC)cc1OC` is higher in cell killing (% activity): -2.7% for the first, 16.9% for the second.

First: CC(=O)NC1C(Oc2ccc(C)cc2)OC2COC(c3ccco3)OC2C1O (configuration not stated)
Second: Cc1ccc(C(=O)N/C(=C\c2ccco2)C(=O)NC2CCS(=O)(=O)C2)cc1 (configuration not stated)
The cell killing (% activity) of the first is lower: 2.4% for the first, 9.8% for the second.

Going from `COc1cccc(/C=N\NC(=O)C2=NNC(=O)C2C)c1O` (configuration not stated) to `COc1cccc(/C=N/Nc2cc(C)nc(-c3ccccc3O)n2)c1O`, the cell killing (% activity) falls from 24.7% to 21.2%.

First: O=C(/C=C/c1ccccc1)Oc1coc(CSc2ncccn2)cc1=O
Second: CCOc1cccc(/C=C/c2ccc3ccccc3n2)c1OC(C)=O
The cell killing (% activity) of the first is lower: 5.1% for the first, 49.3% for the second.

Compared with `Cc1nc2cc(NCc3cccs3)ccc2n1C`, `Nc1ncc(-c2cc3ccccc3oc2=O)s1` is higher in cell killing (% activity): 1.5% for the first, 11.4% for the second.

Going from `COc1ccc(-c2ccnc(SCC(=O)N3CCOCC3)n2)cc1` to `COc1ccc(-c2nc(SCC(=O)N3CCOCC3)n[nH]2)cc1`, the cell killing (% activity) falls from 20.6% to 4.4%.

Going from `NC(=O)COC(=O)/C=C/c1ccc2ccccc2n1` to `O=C(Nc1ccccc1)C1CC(=O)n2c(nc3ccccc32)N1` (configuration not stated), the cell killing (% activity) falls from 14.6% to 1.1%.

Compared with `Cc1ccc(C(=O)NNc2ncnc3ccccc23)cc1`, `Cc1ccc(C)n1NC(=O)c1ccc([N+](=O)[O-])cc1` is lower in cell killing (% activity): 35.9% for the first, 11.3% for the second.

Compared with `CC(C)c1ccc(NC(=S)NNc2ccc(Cl)c(C(=O)O)c2)cc1`, `COc1ccc(OC)c(C(=O)c2ccc(Cl)cc2)c1` is lower in cell killing (% activity): -1.7% for the first, -11.3% for the second.

Compared with `CC(c1ccccn1)N(CCN(C)C)C(=S)Nc1ccccc1F` (configuration not stated), `COc1cc(SC)ccc1C(=O)NCCOc1ccccc1Cl` is lower in cell killing (% activity): 20.3% for the first, 9.8% for the second.

First: COc1cc2c(cc1OC)C(=O)NCC(C)(C)O2
Second: COc1ccc(C(=O)Nc2nncs2)c(OC)c1
The cell killing (% activity) of the first is lower: 20.2% for the first, 21.1% for the second.

Going from `CCC/C(C)=N\Nc1nc2c(c(=O)n(C)c(=O)n2C)n1C` to `CCOC(=O)c1sc(NC(=O)CSc2nc3c(c(=O)n2-c2ccccc2)SCC3)c(C(=O)OCC)c1C`, the cell killing (% activity) falls from 8% to 5.5%.

Going from `O=C(c1cn(-c2ccccc2)nc1-c1cc2ccccc2oc1=O)N1CCOCC1` to `COc1cc(OC)c2ccc(=O)oc2c1C(CCN1CCN(c2ccccc2)CC1)c1ccc2c(c1)OCO2` (configuration not stated), the cell killing (% activity) falls from 28.2% to -2.2%.

First: O=C(O)COCC(=O)NCc1csc2ccc(Cl)cc12
Second: O=C(Nc1nnc(SCc2ccccc2Cl)s1)c1cccc([N+](=O)[O-])c1
The cell killing (% activity) of the first is higher: 6.2% for the first, 2.1% for the second.

Compared with `CCOC(=O)C1=C(c2ccc(OC)cc2)C(=O)c2ccccc2C1=O`, `CCOC(=O)c1c(C)[nH]c(=S)c(C#N)c1-c1ccccc1` is lower in cell killing (% activity): 23.5% for the first, 18.1% for the second.

First: Cc1cccc(C2c3[nH]c4ccccc4c3CCN2C(=O)c2cc(-c3cccn3C)n[nH]2)n1 (configuration not stated)
Second: CN(C)/C=C(/C(=O)c1ccc(Cl)c(Cl)c1)c1nnnn1-c1ccccc1
The cell killing (% activity) of the first is lower: -11.4% for the first, 10.3% for the second.

First: Cc1ccnc(NC(=O)c2ccoc2C)c1
Second: O=S(=O)(NCC1CCCO1)c1cnc(Cl)c(Cl)c1 (configuration not stated)
The cell killing (% activity) of the first is higher: 0% for the first, -24.2% for the second.

Compound `CC(C)NC(=O)NCCCCCCS(C)=O` (configuration not stated) has a cell killing (% activity) of 20.6%.

With `COc1cccc(/C=N/NC(=O)c2[nH]nc3c2CCc2ccccc2-3)c1O` the cell killing (% activity) was 57.1% (active).
With `CCOc1ccc(-c2ccc(SCC(=O)N3CCOCC3)nn2)cc1` the cell killing (% activity) was 56.9% [at 5 µM] (active).
With `COc1cccc(/C=C/c2ccc3ccccc3n2)c1OC(C)=O` the cell killing (% activity) was 70.3% [at 5 µM] (active).
For `O=c1oc2ccccc2cc1-c1cn(-c2ccccc2)c(=S)[nH]1`, the cell killing (% activity) was 57.2% (active).
In the case of `CCOC(=O)c1c(C)[nH]c2c1-c1ccccc1C(=O)C2=O`, the cell killing (% activity) is reported as 96.5% [at 5 µM] (active).
In the case of `COc1cc(SC)ccc1C(=O)Nc1cc(C)ccn1`, the cell killing (% activity) is reported as 53.7% [at 5 µM] (active).
For `COc1cc(SC)ccc1C(=O)Nc1nc(C)cs1`, the cell killing (% activity) was 96% [at 5 µM] (active).
